Out of some 320,000 compounds screened, about 1,300 (0.41%) were called active. About 3% were inconclusive and are not listed. No rule for the calls is given here. A selection follows. Measured potencies and affinities stand elsewhere.

The assay is described as follows: growth inhibition of non-replicating M. tuberculosis (AID 488890).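 Also: plate controls were DMSO cells for no effect and high antibiotic wells for full effect.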 The settings on record: Mycobacterium tuberculosis non-replicating, at 25 µM, stronger effect = higher value.
Take `CN(Cc1nc2ccccc2c(=O)[nH]1)C(=O)c1ccc(S(=O)(=O)N(C)C)cc1`: the inhibition was -7.99%.
In the case of `Cc1ccc(Cc2c(C)c(C#N)c3[nH]c4ccccc4n3c2=O)cc1` it was 55.7%; in that of `COc1ccc(S(=O)(=O)N2CCC(Nc3ccccc3Cl)CC2)cc1`, 35%; in that of `COc1ccc(NC(=O)CN(Cc2ccccc2)S(C)(=O)=O)c(OC)c1`, 6.99%.
On to `CO/N=C(\C)c1ncc(C(F)(F)F)cc1N1CCOCC1`, for which the inhibition is -6.77%.
In the case of `Cc1ccc(C(=O)NC(NCC2CCCO2)C(Cl)(Cl)Cl)cc1` (stereo not given), the inhibition was -8.87%.
Take `CC1CCCN(CCCNC(=O)c2ccc(N3CCCC3=O)cc2)C1` (stereo not given): the inhibition is -2.78%.
`O=C(CCC(=O)N1CCN(c2ccccc2)CC1)Nc1nnc(C2CCCCC2)s1`: the inhibition is -14.5%.
In the case of `O=C(CSc1nnc(COc2ccccc2F)n1-c1ccccc1)NC1CCS(=O)(=O)C1` (stereo not given) it was -2.12%.
The same measure for `Cc1ccc(NC(=S)N(CCN(C)C)Cc2cc3cc(C)ccc3[nH]c2=O)cc1`: 56.8%.
The same measure for `COc1ccccc1CNC(=O)c1cnccn1`: 41.3%; for `COc1cc([N+](=O)[O-])cc(/C=N/NC(=O)c2cncc(Br)c2)c1O`: 10.5%; for `O=C(N/N=C/c1ccc(Cl)s1)c1ccccc1[N+](=O)[O-]`: 19.9%.
`O=C(N/N=C/c1ccc(Br)s1)c1ccccc1[N+](=O)[O-]`: the inhibition was 88.6%.
In the case of `O=C(N/N=C\c1cc(Br)c(Br)o1)c1cncc(Br)c1` it was -11.5%.
Take `Cc1ccc(-c2cc(C(=O)OCn3nnc4ccccc4c3=O)c3ccccc3n2)cc1`: the inhibition is -0.92%.
As for `CC1NC(=S)N(C2CCCCC2)C1=O` (stereo not given), the inhibition was 7.51%.
`O=C1c2ccccc2C(=O)N1C1CCCCC1`: the inhibition is -9.63%.
In the case of `COc1ccc2[nH]c(=O)c(CN(C(=O)c3cccnc3)c3ccc(C)c(C)c3)cc2c1` it was -6.7%.
On to `O=C(O)c1cccc(CSc2nnc(-c3ccco3)o2)c1`, for which the inhibition turned out to be 3.8%.
The same measure for `Brc1ccc(-c2nnc(-c3ccco3)o2)cc1`: 9.05%.
For `O=C(O)c1ccc(CSc2nnc(-c3ccco3)o2)cc1`, the inhibition worked out at 3.82%.
Take `Cc1cccc(-c2nnc(SCc3ccccc3)o2)c1`: the inhibition amounted to 64.4%.
For the molecule `COc1ccccc1N1CCN(CC(O)COCc2cccs2)CC1` (stereo not given), the inhibition is -4.29%.
The same measure for `Cc1c(NC(=O)c2ccccc2NC(=O)COc2ccccc2)cccc1C(=O)O`: 4.87%; for `COc1cc2[nH]c(=O)n(C3CCCCC3)c(=O)c2cc1OC`: 6.65%.
As for `COc1c[nH]n(-c2ccccc2)c(=O)c1=O`, the inhibition came out at 3.41%.
Take `O=C(C1CC(=O)N(c2ccc(Cl)cc2)C1)N1CCOCC1` (stereo not given): the inhibition was -7.5%.
As for `COc1ccc(OCC(=O)N/N=C2\CCCc3ccccc32)cc1`, the inhibition came to 34.2%.
`COc1ccc(OCC(=O)N/N=C2\CCCCc3ccccc32)cc1`: the inhibition came to 22.5%.
Turning to `Cc1c(Cl)c([N+](=O)[O-])nn1CC(=O)N1CCN(Cc2ccccc2)CC1`, the inhibition is -5.75%.
`O=C(COc1c(Cl)cccc1Cl)NN1C(=O)CSC1=S`: the inhibition amounted to 8.7%.
On to `C/C(=N\NC(=O)CCCNc1cccc(C)c1)c1ccncc1`, for which the inhibition was -0.79%.
On to `CCCCCCCC(=O)N/N=C(\C)c1cccnc1`, for which the inhibition is -21.2%.
In the case of `C/C(=N\NC(=O)CCCNc1ccccc1)c1ccncc1` it was 1.29%.
In the case of `CCCCCCCCCC(=O)N/N=C(\C)c1cccnc1` it was -3.96%.
In the case of `FC(F)C(F)(F)C1=CC(c2ccccc2)=NCCN1`, the inhibition was found to be 12.6%.
With `COc1ccc(CN(C(=O)c2ccco2)C2CCS(=O)(=O)C2)cc1` (stereo not given), the inhibition stood at 1.18%.
In the case of `Cn1cccc1/C=N/NC(=O)c1cc(-c2cccs2)nc2ccccc12` it was -12.1%; in that of `COc1ccc(CNC(=O)C(C)c2ccc([N+](=O)[O-])cc2)cc1` (stereo not given), 36.2%; in that of `COc1ccc(N2CCN(S(=O)(=O)c3ccc4c(c3)CC(C)N4C(=O)C3CC3)CC2)cc1` (stereo not given), -6.48%.
Take `COc1cc(C(=O)COC(=O)c2ccc([N+](=O)[O-])o2)cc(OC)c1OC`: the inhibition turned out to be 34.7%.
Regarding `O=C(OCC(=O)N1CCN(S(=O)(=O)c2ccccc2)CC1)c1ccc([N+](=O)[O-])o1`, the inhibition was 66.7%.
With `O=C(COC(=O)c1ccc([N+](=O)[O-])o1)c1ccccc1`, the inhibition turned out to be 22.4%.
In the case of `CCc1ccc(C(=O)OCC(=O)c2c(N)n(CC(C)C)c(=O)n(C)c2=O)cc1`, the inhibition came to 24.9%.
The same measure for `O=C(OCC(=O)N1CCN(S(=O)(=O)c2ccc(Cl)cc2)CC1)c1ccc([N+](=O)[O-])o1`: 67.7%; for `COc1ccc(OC)c(C(=O)COC(=O)c2ccc([N+](=O)[O-])o2)c1`: 54.8%.
Take `Cn1c(N)c(C(=O)COC(=O)c2ccc([N+](=O)[O-])o2)c(=O)n(C)c1=O`: the inhibition worked out at 69.7%.
On to `O=C(COC(=O)c1ccc([N+](=O)[O-])o1)NCc1ccccc1`, for which the inhibition is 49.8%.
As for `COc1ccccc1C(=O)N1CCC(C(=O)c2ccc(F)cc2)CC1`, the inhibition stood at 5.17%.
As for `O=C(O)C1CCCN(S(=O)(=O)c2ccccc2[N+](=O)[O-])C1` (stereo not given), the inhibition is -3.19%.
In the case of `CC(=O)c1cccc(NC(=O)CCc2nnc3ccc(N4CCN(C)CC4)nn23)c1` it was 1.24%.
On to `COC(=O)c1[nH]nc(C(=O)OC(C)(C)C)c1-c1ccccc1`, for which the inhibition came out at 0.97%.
`COc1ccc(C(=O)NCC(C)NC(=O)c2ccc(OC)c(Br)c2)cc1Br` (stereo not given): the inhibition is -0.81%.
Consider `CCC(Oc1ccc(F)cc1)C(=O)N1CCCCCCC1` (stereo not given), for which the inhibition is -13.2%.
For the molecule `COCCNC(=O)CS(=O)(=O)Cc1nc(-c2ccc(C)cc2)oc1C`, the inhibition was -26%.
Consider `CCC(CO)Nc1ncnc2onc(-c3ccc(F)cc3)c12` (stereo not given), for which the inhibition was -5.65%.
In the case of `Cc1nnsc1C(=O)N1CCN(c2cc(C(F)(F)F)ccn2)CC1` it was 1.32%; in that of `Cc1ccc(N(C(=O)CS(=O)CC(=O)Nc2ccc(F)cc2)C(C)C(=O)NC(C)(C)C)cc1` (stereo not given), -2.13%; in that of `CC1CCCCN1S(=O)(=O)c1ccc([N+](=O)[O-])cc1` (stereo not given), -4.65%.
As to `Cc1ccc(NC(=O)COC(=O)Cn2c(C)csc2=O)cc1`, the inhibition turned out to be 7.46%.
In the case of `COCCn1c(C)cc(C(=O)COC(=O)c2ccc(S(=O)(=O)N(C)C)cc2)c1C`, the inhibition is -12.9%.
Consider `COCCn1c(C)cc(C(=O)COC(=O)c2cccc(O)c2)c1C`, for which the inhibition was -6.95%.
With `COc1ccc([N+](=O)[O-])cc1NC(=O)c1cncc(Br)c1`, the inhibition is 36.5%.
As to `CCOCCCNC(=O)C(c1ccccc1)N(Cc1ccc2c(c1)OCO2)C(=O)c1ccccc1O` (stereo not given), the inhibition was 4.13%.
Consider `COC(=O)COc1cccc(NC(=O)c2cc(OC)cc(OC)c2)c1`, for which the inhibition came to 58.8%.
The same measure for `Cc1cccc(C(=O)Nc2cccc(OC(=O)c3cccc(C)c3)c2)c1`: 51.4%.
The same measure for `Cc1cccc(C(=O)Nc2cccc(OCC(=O)O)c2)c1`: -11.3%.
On to `O=C(O)COc1cccc(NC(=O)c2ccccc2)c1`, for which the inhibition is -6.49%.
As for `Cc1cccc(N(C(=O)c2snc(C(N)=O)c2N)C(C(=O)NCc2ccccc2)c2ccncc2)c1` (stereo not given), the inhibition amounted to 11.8%.
As for `O=C(COc1ccc(-n2cnnn2)cc1)Nc1cccc(Cl)c1Cl`, the inhibition amounted to 5.43%.
The same measure for `Cc1nnc(N/N=C/c2ccccc2C(F)(F)F)n1N`: 3.91%; for `Cc1cc(Cl)nc(Cl)c1C(=O)NCCc1ccccc1`: 5.34%; for `CCc1nnc(NC(=O)CCS(=O)(=O)c2ccc(C)cc2)s1`: 77.7%.
In the case of `CC(C)Cc1nnc(NC(=O)CCC(=O)Nc2ccc(Cl)cc2)s1` it was 12.6%; in that of `C=CCOC(=O)/C(=C\c1ccccc1)NC(=O)c1ccco1`, -12.7%; in that of `C[C@H](NC(=O)c1nc[nH]c1C(=O)N1CCN(C(=O)OC(C)(C)C)CC1)C(=O)OC(C)(C)C`, -4.48%.
Turning to `COc1ccc(OCCCN2CCc3ccccc3C2)cc1`, the inhibition was determined as 46.6%.
For `O=[N+]([O-])c1ccc(OCCCCN2CCc3ccccc3C2)cc1`, the inhibition stood at 57.5%.
For the molecule `Cc1nc(/N=C(\N)NC(=O)c2ccccc2)nc2ccccc12`, the inhibition is -4.45%.
As to `Cc1ccc2nc(N=C(N)N)nc(C)c2c1`, the inhibition was determined as 30.9%.
As to `Cc1cc2nc(/N=C(\N)NC(=O)N3c4ccccc4Sc4ccccc43)nc(C)c2cc1C`, the inhibition was -20.4%.
On to `Cc1ccc2nc(/N=C(\N)NC(=O)N3c4ccccc4Sc4ccccc43)nc(C)c2c1`, for which the inhibition is 10.2%.
On to `Cc1ccccc1Cn1cc(S(=O)(=O)c2ccc(C(C)C)cc2)c(=O)c2cc3c(cc21)OCO3`, for which the inhibition is 11.4%.
In the case of `Cc1ccc(S(=O)(=O)NC(CCc2ccccc2)CC(=O)C(C)(C)C)cc1` (stereo not given) it was 0.24%; in that of `CCOC(=O)CN1C2=NCCCN2c2ccccc21`, 15.4%.
Regarding `O=C(Cc1ccc(Cl)cc1)Nc1cccnc1`, the inhibition came to 30.9%.
For the molecule `O=C(O)c1ccccc1Nc1cc(Cl)c2nonc2c1[N+](=O)[O-]`, the inhibition was found to be 71.1%.
With `O=C(O)c1ccc(Nc2cc(Cl)c3nonc3c2[N+](=O)[O-])cc1`, the inhibition was 76%.
Take `CC(NC(=O)c1cc(S(=O)(=O)N2CCOCC2)ccc1N1CCCC1)c1ccc(Cl)c(Cl)c1` (stereo not given): the inhibition was determined as 4.97%.
`Cc1cccc(Cn2c(N3CCN(C)CC3)nc3c2c(=O)n(C)c(=O)n3C)c1`: the inhibition was -18%.
As to `CCOC(=O)c1c(NC(=O)COC(=O)c2ccccn2)sc(C)c1C`, the inhibition turned out to be 37%.
Turning to `CCOC(=O)c1c(NC(=O)COC(=O)c2nccnc2N)sc2c1CCC2`, the inhibition was determined as 26.4%.
Regarding `Cc1ccc(CN2C(=O)CSC2c2ccccc2F)cc1` (stereo not given), the inhibition came to 10.3%.
With `CCCCCCn1c(COc2ccccc2F)nnc1SCC(=O)c1c(N)n(C)c(=O)n(C)c1=O`, the inhibition is -10.3%.
For `CC1=CS(=O)(=O)CC1Sc1nc(C)n[nH]1` (stereo not given), the inhibition is -1.03%.
On to `Cc1ccc(O)c(C(=O)c2cnc3c(c2)c(=O)n(C)c(=O)n3C)c1`, for which the inhibition was -3.64%.
On to `O=C(Cn1ccc2cc(S(=O)(=O)N3CCCC3)ccc21)NCc1ccco1`, for which the inhibition stood at 21.9%.
As for `CN1C(=O)N(C)c2cccc3cccc1c23`, the inhibition is 0.15%.
For the molecule `CN1C(=O)N(C)c2ccc(Br)c3cccc1c23`, the inhibition is 6.26%.
On to `OCC1(Cc2ccccc2)CCN(Cc2cnc(-c3cccc4ccccc34)nc2)CC1`, for which the inhibition came to 4.25%.
As to `CCC(C)NC(=O)Cn1c(=O)sc2ccccc21` (stereo not given), the inhibition stood at 1.3%.
For `Cc1ccc2cccc(OCC(=O)Nc3cccc(S(=O)(=O)N4CCCC4)c3)c2n1`, the inhibition came to 4.51%.
Consider `O=C(CSc1nc2ccccc2nc1N1CCOCC1)Nc1ccccc1F`, for which the inhibition was 6.49%.
As for `CCN(CC(=O)Nc1ccc(NC(C)=O)cc1)C(=O)c1cc(CN2C(=O)c3ccccc3C2=O)ccc1OC`, the inhibition was -15%.
In the case of `Cc1c(Cl)cccc1NC(=S)N(C)CCC#N` it was -8.13%; in that of `COc1cccc(C(=O)C2CCCN(Cc3ccccn3)C2)c1` (stereo not given), 23%.
In the case of `COc1ccc(C(=O)C2CCCN(Cc3ccccn3)C2)c(OC)c1` (stereo not given), the inhibition stood at 21.8%.
On to `COc1cccc(C(=O)C2CCCN(Cc3cccc(C)n3)C2)c1` (stereo not given), for which the inhibition amounted to 37.8%.
`COc1ccc(C(=O)C2CCCN(Cc3cccc(C)n3)C2)c(OC)c1` (stereo not given): the inhibition turned out to be 19.9%.

For the origin of these results see PubChem BioAssay AID488890 (Southern Research Specialized Biocontainment Screening …, 2010).
